Measurements from ChEMBL document CHEMBL3433997, “St. Jude Leishmania screening dataset” (2016).

Columns and labels:
Type in all cases: functional
[1] = target: Solute carrier family 2, facilitated glucose transporter member 1 (Homo sapiens) (UniProt P11166); assay: ST_JUDE_LEISH: Cytotoxicity at 2uM final concentration against transgenic Leishmania Mexicana promastigotes LmGLUT1 that are glucose transport deficient and complemented with the human glucose transporter GLUT1. Activity is measured by DNA content using SYBR green in vitro
Sequence of Solute carrier family 2, facilitated glucose transporter member 1 (Homo sapiens) (P11166 whole entry): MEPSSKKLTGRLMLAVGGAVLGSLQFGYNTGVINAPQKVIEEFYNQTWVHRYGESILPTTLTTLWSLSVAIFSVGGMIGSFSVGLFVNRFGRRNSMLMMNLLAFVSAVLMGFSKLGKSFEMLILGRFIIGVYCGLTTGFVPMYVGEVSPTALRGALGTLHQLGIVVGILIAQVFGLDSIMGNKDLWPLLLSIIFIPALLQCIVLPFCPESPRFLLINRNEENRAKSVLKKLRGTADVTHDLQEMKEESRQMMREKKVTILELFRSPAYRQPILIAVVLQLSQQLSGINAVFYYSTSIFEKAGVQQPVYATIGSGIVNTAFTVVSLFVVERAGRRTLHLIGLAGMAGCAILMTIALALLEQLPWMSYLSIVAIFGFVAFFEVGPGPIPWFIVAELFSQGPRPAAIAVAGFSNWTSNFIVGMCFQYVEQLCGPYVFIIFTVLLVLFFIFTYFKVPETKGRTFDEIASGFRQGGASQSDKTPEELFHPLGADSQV

[2] = target: Hexose transporter 1 (Plasmodium falciparum) (UniProt O97467); assay: ST_JUDE_LEISH: Cytotoxicity at 2uM final concentration against transgenic Leishmania Mexicana promastigotes LmPfHT that are glucose transport deficient and complemented with the Plasmodium falciparum hexose transporter. Activity is measured by DNA content using SYBR green in vitro
[3] = target: Glucose transporter (Leishmania mexicana) (UniProt O61059); assay: ST_JUDE_LEISH: Cytotoxicity at 2uM final concentration against transgenic Leishmania Mexicana promastigotes LmGT2 that are glucose transport deficient and complemented with the L. Mexicana glucose transporter 2. Activity is measured by DNA content using SYBR green in vitro

Structure (SMILES) | inhibition [1] | inhibition [2] | inhibition [3]
Fc1ccc(-c2cc(NCCCn3ccnc3)nc(-c3cccnc3)n2)cc1 | 1.99% | 0.82% | 2.67%
CCNc1cc(C(=O)N[C@@H](Cc2ccccc2)[C@H](O)CNC2(CC(C)C)CC2)cc(N2CCCCS2(=O)=O)c1 | -1.54% | 4.02% | -0.34%
CC(CN(C)C)C(=O)Nc1ccc(-c2cccc(-c3nc4ccccc4[nH]3)c2)cc1 (stereo not given) | 5.14% | 4.81% | 8.05%
Cc1cc(NC(=O)NCCN2CCC(NS(=O)(=O)c3ccc(C(F)(F)F)cc3)C2)c2ccccc2n1 (stereo not given) | 11.8% | 11.8% | 7.4%
CS(=O)(=O)Nc1cccc(-c2cnc3[nH]cc(-c4cc(N)cc(C(=O)O)c4)c3c2)c1 | 0.76% | 1.94% | -0.41%
CC(C)CCN1CCC(Oc2ccc(NC(=O)c3ccccc3)cc2Cl)CC1 | 1.25% | 3.09% | 2.86%
COc1ccc(CCNCCCCCCNCCc2ccc(Cl)cc2)c(Cl)c1OC | 73.4% | 16.7% | 102%
Cc1ccc2c(=O)cc(CCc3cccc(F)c3F)n(CC(=O)N(Cc3ccc(-c4ccc(C(F)(F)F)cc4)cc3)C3CCN(C)CC3)c2n1 | 2% | 0.92% | 1.01%
COc1ccc(Cc2nc3c(n2C(C)=O)SC(c2ccc(Cl)c(Cl)c2)=NN3C(C)=O)cc1 | 0.08% | 5.48% | 5.39%
CN1CCN(c2nsc3ccc(-c4ccc(NC(=O)Nc5cc(C(F)(F)F)ccc5F)cc4)cc23)CC1 | 5.16% | 1.74% | 2.12%
NCc1ccc(CNCc2cccc(-c3cccc(-c4nc5cc(F)ccc5[nH]4)c3)c2)cc1 | 9.71% | 9.36% | 8.54%
CN(C)c1ccc(-c2nc3cc(N)ccc3[nH]2)cc1 | -2.7% | 3.58% | 0.22%
CN1CCN(c2ccnc3ccc(NC(=O)Nc4cccc5ccccc45)cc23)CC1 | 1.43% | -0.09% | 1.87%
COc1ccc(CN2CCCC(OC(c3ccc(F)cc3)c3ccc(F)cc3)C2)c(O)c1 (stereo not given) | 9.08% | 8.89% | 9.65%
CCN1CCN(c2cc(C)c3cc(NC(=O)c4ccc(N(CC)CC)cc4)ccc3n2)CC1 | -0.29% | 2.18% | -3.38%
C[C@@H](CC1CCCCC1)OC(=O)N[C@H]1CCN(C#N)C1 | 12.8% | 8.07% | 7.29%
Cc1cc2nc(-c3ccc(C(=O)NC4CCN(Cc5ccccc5)CC4)cc3)[nH]c2cc1C | 14.1% | 12.9% | 10.7%
COCCN1CCN(Cc2cccc(-c3ccc(-c4nc5ccccc5[nH]4)cc3)c2)CC1 | 0.45% | -3.13% | -1.36%
Cc1nc(C)c(-c2ccc(Oc3ccc(Cl)cc3)cc2)c(O)c1I | 2.9% | 0.57% | 0.03%
COc1ccc(CNC2CCN(C)CC2)cc1-c1ccc(S(=O)(=O)NCc2cccnc2)s1 | -1.99% | 0.85% | 5.84%
CCOc1cc(C(=O)Nc2cccnc2)cc(Br)c1OCCC(C)C | 1.25% | -2.07% | -0.8%
CC(C)[C@H](NC(=O)c1c(F)cccc1F)C(=O)Nc1ccc(Cc2nc3ccccc3s2)cc1 | 4.82% | 4.54% | 4.17%
Cc1cc(-c2ccc(S(=O)(=O)Nc3cc4c(cc3OC(C)C)CCN(C)CC4)cc2)ccc1Cl | -2.82% | -1.99% | -2.35%
O=C(/C=C/c1ccc(Cl)c(Cl)c1)NCCCCCN1CCCN(C(=O)Nc2ccc(Cl)c(C(F)(F)F)c2)CC1 | -0.86% | -0.33% | -2.37%
OCCN1CCN(Cc2cccc(-c3cccc(-c4nc5cc(F)ccc5[nH]4)c3)c2)CC1 | 0.05% | 1.75% | -0.17%

Structure (SMILES) | inhibition [1] | inhibition [2] | inhibition [3]
Cc1[nH]c(C)c(-c2ccc(-c3ccccc3Cl)nc2)c(=O)c1Cl | 3.05% | 3.94% | 3.11%
CCc1ccc(CN2CCC(CNC(=O)c3cc(-c4ccccc4F)cs3)C2)cc1 (stereo not given) | 1.55% | -3.47% | 1.83%
CC(C)Sc1nc2c(c(=O)n1CCc1ccccc1)C1(CCCC1)Cc1ccccc1-2 | 1.78% | 2.51% | 2.88%
CN(C(=O)c1nn(-c2ccccn2)c2nccc(-c3cccs3)c12)C1CCCCC1 | 5.01% | 5.58% | 3.33%
FC(F)(F)c1cccc(-c2cc(NCCCn3ccnc3)nc(-c3ccncc3)n2)c1 | -3.57% | -1.14% | -0.33%
Cc1[nH]c(C)c(-c2ccc(-c3ccc(OCC(F)(F)F)cc3)nc2)c(=O)c1Cl | 5.76% | 4.89% | 6.06%
COc1ccc2nc(N(CCCn3ccnc3)C(=O)C=Cc3cccs3)sc2c1 | 3.73% | 3.16% | -2.84%
O=C1COc2cc(Cl)c(CNC3CCN(CCc4ccnc5c(F)cc(F)cc45)CC3)nc2N1 | 2.1% | 2.94% | 1.57%
Clc1ccc(-c2nc(-c3ccncc3)c[nH]2)cc1Cl | 0.68% | 0.78% | -0.87%
O=C(NCC1COc2ccccc2O1)c1cnc2c(c1)nc(-c1c[nH]c(-c3ccccc3)n1)n2CCSCc1c(F)cccc1Cl (stereo not given) | 4.51% | 3.79% | 3.91%
CN(C)CCNCc1ccc(-c2ccc3c(Nc4ccc(F)cc4Cl)ccnc3c2)o1 | 4.19% | 6.24% | -0.47%
CN(C)Cc1cccc(-c2ccc(NC(=O)c3ccc4c(=O)n(Cc5cnn(C)c5)cnc4c3)cc2)c1 | 1.78% | 2.88% | 4.86%
Cc1cc(N[C@@H](Cc2ccccc2)C(=O)NC2CCCC2)nc(NCCc2cccs2)n1 | 1.27% | 2.88% | 1.56%
CC(=O)Nc1ccc(C(=O)Nc2ccc(-c3cccc(-c4nc5cc(F)ccc5[nH]4)c3)cc2)cn1 | 0.13% | 1.66% | -4.38%
COc1cccc2c(C)cc(NCc3ccc(Cl)cc3)nc12 | 4.96% | 4.71% | 3.54%
O=C(NCCCCN1CCC(c2ccc3c(c2OCCN2CCCC2=O)CCCC3)CC1)c1ccc(-c2ccc(C(F)(F)F)cc2)cc1 | -1.16% | 0.75% | -0.45%
O=C(Nc1cccc(-c2ccc(-c3nc4cc(C(F)(F)F)ccc4[nH]3)s2)c1)c1cccnc1 | 4.93% | 4.73% | 4.16%
NC1CCN(c2nc(NCCCc3ccc(O)cc3)nc(NCc3cccc4ccccc34)n2)CC1 | 0.21% | -3.11% | 2.63%
CCc1cc(NC(=O)Nc2ccnc3ccccc23)ccc1OC | 19% | 17.9% | 11.6%
O=C(Nc1ccc(-c2nc3ccccc3[nH]2)cc1)c1ccc(S(=O)(=O)N2CCCCCC2)cc1 | 1.06% | 2.45% | 1.91%
O=C(/C=C/c1ccc(Cl)c(Cl)c1)NC1CCC(CN2CCC(c3nc4ccccc4n3CCCO)CC2)CC1 (stereo not given) | 0.86% | 1.32% | 1.75%
Cc1cccc2nc(-c3cccc(-c4ccc(NC(=O)Nc5ccc(Cl)c(Cl)c5)cc4)c3)[nH]c12 | 0.3% | -1.23% | 1.91%
CCCNCc1ccc(-c2ccc(CN(CCOC)C(=O)COc3ccccc3Cl)cc2)nc1 | -0.3% | 1.54% | -1.95%
COc1ccc(NC(=O)[C@H](CC(C)C)Nc2cc(C)nc(NCc3cccc(C)c3)n2)cc1 | 9.89% | 9.82% | 7.22%
COc1ccc(NC(=O)c2cc(NC(=O)C3(N)CC3)c(=O)n(Cc3ccc(C(N)=O)cc3)c2)cc1 | 0.5% | 3.44% | 2.12%
